These results are taken from article PMC10812921, “Transcriptional Coactivator BOB1 (OBF1, OCA-B) Modulates the Specificity of DNA Recognition by the POU-Domain Factors OCT1 and OCT2 in a Monomeric Configuration”.

Chain of POU1 (OCT1 POU domain) (P14859 260-458): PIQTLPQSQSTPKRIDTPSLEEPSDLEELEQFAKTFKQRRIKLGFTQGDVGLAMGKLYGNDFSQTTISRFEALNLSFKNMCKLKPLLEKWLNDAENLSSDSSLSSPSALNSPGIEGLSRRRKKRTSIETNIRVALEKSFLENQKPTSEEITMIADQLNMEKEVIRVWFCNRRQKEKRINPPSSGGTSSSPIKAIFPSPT

One experiment concerns the target POU1 (OCT1 POU domain) (human, UniProt P14859 260-458). Briefly: EMSA-SELEX-seq; no BOB1; 20 mM Tris-HCl pH 7.6, 140 mM NaCl, 10% glycerol, 0.5 mM EDTA, 0.05% Triton X-100, 0.1 mg/mL BSA, 0.1 mg/mL poly(dI-dC), 5 mM DTT, room temperature, 20 min; high values mean tight binding. The following applies: protein: recombinant; dsDNA, one strand shown. The gist of the method: (§1)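 Binding preference means the percentage of sequenced 8-mers matching a motif pattern. Tagged POU-domain proteins (30 ng), expressed in E. coli BL21, purified under denaturing conditions and renatured, were mixed with 300 ng of a PCR-amplified double-stranded random 35-nt library, with or without 28 ng coactivator protein, for 20 min at RT in 20 μL Tris–HCl pH 7.6 binding buffer. Selection was repeated over four rounds of excising complex bands from native 6% PAGE, eluting and PCR amplification, followed by Illumina sequencing.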
A general note: In EMSA bound probe runs differently from free probe, usually more slowly.
ATCGTAAC: the binding signal is 0.0236 % of ANNNNAAN 8-mers.
As to AAATAAAG, the binding signal was 0.156 % of ANNNNAAN 8-mers.
As to ACAAAAAC, the binding signal is 0.0488 % of ANNNNAAN 8-mers.
Same read-out and setting: the same measure for ATATCAAA: 0.0877 % of ANNNNAAN 8-mers.
On to ATAGCAAA, for which the binding signal is 0.0744 % of ANNNNAAN 8-mers.
With AGATAAAG, the binding signal is 0.0439 % of ANNNNAAN 8-mers.
Consider AGACCAAG, for which the binding signal was 0.0137 % of ANNNNAAN 8-mers.
Take ACCAGAAT: the binding signal is 0.032 % of ANNNNAAN 8-mers.
In the case of AGCATAAT, the binding signal is 0.269 % of ANNNNAAN 8-mers.
Same read-out and setting: then AAAGGAAT, with 0.0953 % of ANNNNAAN 8-mers.
On the same count and under the same terms, then ATGTGAAG, with 0.0484 % of ANNNNAAN 8-mers.
Still for that read-out and setting: then AAGGGAAC, with 0.0389 % of ANNNNAAN 8-mers.
Regarding AGGTAAAA, the binding signal is 0.129 % of ANNNNAAN 8-mers.
Same read-out and setting: the same measure for ACGTCAAG: 0.0191 % of ANNNNAAN 8-mers; for AAGACAAC: 0.0168 % of ANNNNAAN 8-mers; for AGATTAAT: 0.147 % of ANNNNAAN 8-mers.
Take ATTTTAAG: the binding signal was 0.108 % of ANNNNAAN 8-mers.
In the case of ACTTCAAA, the binding signal was 0.0256 % of ANNNNAAN 8-mers.
In the case of AATCCAAG, the binding signal was 0.0324 % of ANNNNAAN 8-mers.
Still for that read-out and setting: the same measure for AGGGCAAG: 0.0294 % of ANNNNAAN 8-mers.
Same read-out and setting: then AGGGGAAA, with 0.101 % of ANNNNAAN 8-mers; and ACCGCAAA, with 0.0179 % of ANNNNAAN 8-mers; and ATCGCAAA, with 0.0515 % of ANNNNAAN 8-mers.
Still for that read-out and setting: the same measure for AAGGAAAC: 0.0385 % of ANNNNAAN 8-mers; for ATTTCAAT: 0.238 % of ANNNNAAN 8-mers; for ACCAGAAA: 0.029 % of ANNNNAAN 8-mers.
As for ATTGTAAT, the binding signal was 0.312 % of ANNNNAAN 8-mers.
Still for that read-out and setting: the same measure for ACATGAAC: 0.0244 % of ANNNNAAN 8-mers; for ACGAGAAG: 0.0217 % of ANNNNAAN 8-mers; for ATATAAAT: 0.16 % of ANNNNAAN 8-mers.
As for AAACTAAA, the binding signal was 0.0503 % of ANNNNAAN 8-mers.
Still for that read-out and setting: then ACACTAAT, with 0.0568 % of ANNNNAAN 8-mers; and AACGTAAG, with 0.0301 % of ANNNNAAN 8-mers.
On the same count and under the same terms, then AGGCAAAA, with 0.236 % of ANNNNAAN 8-mers.
Same read-out and setting: the same measure for ACTGAAAC: 0.0164 % of ANNNNAAN 8-mers; for ACGTTAAC: 0.024 % of ANNNNAAN 8-mers; for AACATAAG: 0.0694 % of ANNNNAAN 8-mers.
As to ATTTGAAC, the binding signal is 0.0496 % of ANNNNAAN 8-mers.
As to ACACCAAA, the binding signal is 0.0149 % of ANNNNAAN 8-mers.
On the same count and under the same terms, then AAGCCAAT, with 0.0282 % of ANNNNAAN 8-mers.

The target in another experiment is T1, POU2 (OCT2 POU domain) (human, UniProt P09086 175-386).
T1 sequence: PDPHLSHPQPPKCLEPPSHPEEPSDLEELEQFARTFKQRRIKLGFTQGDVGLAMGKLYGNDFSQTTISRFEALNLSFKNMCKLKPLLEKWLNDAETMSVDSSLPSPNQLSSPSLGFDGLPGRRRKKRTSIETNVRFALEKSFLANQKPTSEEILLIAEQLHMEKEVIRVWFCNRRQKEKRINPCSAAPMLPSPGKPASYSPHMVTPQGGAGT
Described as above. The note with it: protein: recombinant; dsDNA, one strand shown. An outline of the steps: as §1
Regarding ATCGTAAC, the binding signal is 0.0288 % of ANNNNAAN 8-mers.
As to AAATAAAG, the binding signal is 0.151 % of ANNNNAAN 8-mers.
Same read-out and setting: the same measure for ACAAAAAC: 0.0397 % of ANNNNAAN 8-mers.
As for ATATCAAA, the binding signal was 0.0806 % of ANNNNAAN 8-mers.
ATAGCAAA: the binding signal is 0.0552 % of ANNNNAAN 8-mers.
The same measure, in the same setting: the same measure for AGATAAAG: 0.0495 % of ANNNNAAN 8-mers.
With AGACCAAG, the binding signal is 0.0121 % of ANNNNAAN 8-mers.
The same measure, in the same setting: then ACCAGAAT, with 0.0437 % of ANNNNAAN 8-mers.
For the sequence AGCATAAT, the binding signal is 0.277 % of ANNNNAAN 8-mers.
Turning to AAAGGAAT, the binding signal is 0.124 % of ANNNNAAN 8-mers.
Still for that read-out and setting: the same measure for ATGTGAAG: 0.0627 % of ANNNNAAN 8-mers.
On to AAGGGAAC, for which the binding signal is 0.0506 % of ANNNNAAN 8-mers.
Take AGGTAAAA: the binding signal was 0.1 % of ANNNNAAN 8-mers.
On the same count and under the same terms, the same measure for ACGTCAAG: 0.0253 % of ANNNNAAN 8-mers; for AAGACAAC: 0.019 % of ANNNNAAN 8-mers; for AGATTAAT: 0.207 % of ANNNNAAN 8-mers.
The same measure, in the same setting: the same measure for ATTTTAAG: 0.131 % of ANNNNAAN 8-mers.
Turning to ACTTCAAA, the binding signal is 0.0322 % of ANNNNAAN 8-mers.
As to AATCCAAG, the binding signal is 0.0339 % of ANNNNAAN 8-mers.
Turning to AGGGCAAG, the binding signal is 0.0322 % of ANNNNAAN 8-mers.
Consider AGGGGAAA, for which the binding signal was 0.0794 % of ANNNNAAN 8-mers.
Turning to ACCGCAAA, the binding signal was 0.0167 % of ANNNNAAN 8-mers.
On the same count and under the same terms, the same measure for ATCGCAAA: 0.0478 % of ANNNNAAN 8-mers; for AAGGAAAC: 0.0403 % of ANNNNAAN 8-mers; for ATTTCAAT: 0.268 % of ANNNNAAN 8-mers.
The same measure, in the same setting: then ACCAGAAA, with 0.0242 % of ANNNNAAN 8-mers; and ATTGTAAT, with 0.357 % of ANNNNAAN 8-mers; and ACATGAAC, with 0.0334 % of ANNNNAAN 8-mers.
On the same count and under the same terms, then ACGAGAAG, with 0.0288 % of ANNNNAAN 8-mers; and ATATAAAT, with 0.222 % of ANNNNAAN 8-mers; and AAACTAAA, with 0.0483 % of ANNNNAAN 8-mers.
As to ACACTAAT, the binding signal was 0.0811 % of ANNNNAAN 8-mers.
In the case of AACGTAAG, the binding signal was 0.0351 % of ANNNNAAN 8-mers.
AGGCAAAA: the binding signal is 0.136 % of ANNNNAAN 8-mers.
Take ACTGAAAC: the binding signal is 0.019 % of ANNNNAAN 8-mers.
Consider ACGTTAAC, for which the binding signal was 0.0316 % of ANNNNAAN 8-mers.
Still for that read-out and setting: then AACATAAG, with 0.0731 % of ANNNNAAN 8-mers.
ATTTGAAC: the binding signal is 0.0558 % of ANNNNAAN 8-mers.
Same read-out and setting: the same measure for ACACCAAA: 0.0184 % of ANNNNAAN 8-mers.
On the same count and under the same terms, then AAGCCAAT, with 0.0247 % of ANNNNAAN 8-mers.
